Screening data deposited in PubChem by University of Pittsburgh Molecular Library Screening Center.
The full list was thinned out, with hits kept by preference.
HIV RNase H inh-1: HIV-1 RT RNase H inhibitors, primary screen, biochemical, fluorescence; RT-RNase H RNA/DNA duplex cleavage; Gag-Pol polyprotein (Human immunodeficiency virus type 1 group M subtype B (isolate …; inhibition, % at 10 µM; actives 1.9% (n = 65,000); AID 565, 2006; in the data active = inhibition above about 50%
HIV RNase H inh-2: HIV-1 RT RNase H inhibitors, retest, confirmation, biochemical; actives 39% (n = 1,000); inhibition, % at 10 µM; Recombinant RT RNase H, fluorescent RNA/DNA duplex cleavage; shares compounds with HIV RNase H inh-1; in the data active = inhibition above about 48%
Starred values were filed as active, the others as inactive.

SMILES	HIV RNase H inh-1	others
CCOC(=O)C1=C(c2ccccc2)N=C2SCC(=O)N2C1c1ccc2c(c1)OCO2 (configuration not stated)	0
CCOC(=O)c1c(C2COc3ccccc3O2)csc1NC(=O)c1ccco1 (configuration not stated)	97*	HIV RNase H inh-2=54*
COc1ccc(C(=O)Nc2nnc(-c3ccccc3)o2)cc1OC	-14
CC(=O)c1cccc(NC(=O)COc2ccc(S(=O)(=O)N3CCCCC3)cc2)c1	0
CCOCCCNC(=O)Cn1cc2c(n1)CCCCC2	-7
Cc1ccc(-c2nnc(N3CCCCC3)c3ccccc23)cc1S(=O)(=O)N1CCN(C)CC1	-12
Cc1cccc(-c2nnc(NC(=O)c3ccc(Cl)cc3)o2)c1	-3
